Assay results from paper PMC4336329 (PLoS ONE, 2015).
In all, about 310,000 compounds went through this assay and about 14,000 (4.5%) showed an effect of 50% or more. The effect is printed as a negative number. Many of the other results were omitted from the sample, so strong results are more common in it than they were.

These compounds were tested against human ether-à-go-go-related gene (hERG) potassium channel (human, UniProt Q12809) (assay: primary screen, population patch clamp on CHO cells stably expressing hERG; higher = less effect of the substance).
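Further: peak tail current of the secondary pulse compared with the same well before compound.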

Chain of human ether-à-go-go-related gene (hERG) potassium channel (Q12809 whole entry, looked up): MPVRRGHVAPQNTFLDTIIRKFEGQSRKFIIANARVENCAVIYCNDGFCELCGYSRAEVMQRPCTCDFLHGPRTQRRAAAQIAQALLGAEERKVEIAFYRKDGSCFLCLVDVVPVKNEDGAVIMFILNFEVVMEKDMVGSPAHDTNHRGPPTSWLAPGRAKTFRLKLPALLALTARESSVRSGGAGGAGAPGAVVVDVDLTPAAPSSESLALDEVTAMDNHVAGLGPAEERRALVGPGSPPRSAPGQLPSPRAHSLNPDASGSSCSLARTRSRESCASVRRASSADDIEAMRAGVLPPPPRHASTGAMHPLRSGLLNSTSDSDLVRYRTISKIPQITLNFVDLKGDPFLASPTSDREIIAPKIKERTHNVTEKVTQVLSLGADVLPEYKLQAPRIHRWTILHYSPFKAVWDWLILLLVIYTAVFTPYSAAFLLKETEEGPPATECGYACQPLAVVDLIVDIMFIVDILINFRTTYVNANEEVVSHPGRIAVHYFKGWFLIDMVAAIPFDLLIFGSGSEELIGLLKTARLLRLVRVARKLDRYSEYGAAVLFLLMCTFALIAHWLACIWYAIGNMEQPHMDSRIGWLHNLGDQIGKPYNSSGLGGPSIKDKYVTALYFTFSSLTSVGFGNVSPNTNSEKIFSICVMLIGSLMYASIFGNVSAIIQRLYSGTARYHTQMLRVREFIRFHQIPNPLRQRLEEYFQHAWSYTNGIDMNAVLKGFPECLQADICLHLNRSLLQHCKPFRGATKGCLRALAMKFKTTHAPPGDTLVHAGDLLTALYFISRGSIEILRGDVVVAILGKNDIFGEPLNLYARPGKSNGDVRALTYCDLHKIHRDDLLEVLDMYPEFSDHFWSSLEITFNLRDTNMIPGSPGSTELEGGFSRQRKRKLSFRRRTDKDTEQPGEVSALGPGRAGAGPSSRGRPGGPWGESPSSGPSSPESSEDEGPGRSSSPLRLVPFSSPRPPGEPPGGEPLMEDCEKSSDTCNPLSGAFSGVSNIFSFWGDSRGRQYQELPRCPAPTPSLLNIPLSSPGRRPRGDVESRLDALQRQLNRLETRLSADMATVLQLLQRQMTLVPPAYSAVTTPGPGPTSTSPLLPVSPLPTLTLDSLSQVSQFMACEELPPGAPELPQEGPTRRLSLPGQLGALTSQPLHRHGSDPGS

| SMILES | hERG current change (%, negative = inhibition) at 10uM |
| --- | --- |
| O=C(COC(=O)CNC(=O)c1ccccc1F)Nc1ncc(Cl)cc1Cl | -3.8% |
| O=C(COc1ccc2c(c1)OCO2)Nc1cccc(F)c1 | 19.8% |
| CCOc1cc(/C=C(\C#N)C(=O)NCc2cccnc2)ccc1O | -8.66% |
| CCOc1ccc(C(=O)N2CCN(CCc3ccccc3)CC2)cc1OCC | -78.8% |
| CCOC(=O)c1c(-c2ccc(C)s2)csc1N | 7.8% |
| C=CCn1c(SCC(=O)c2cccs2)nc2sc(CC)cc2c1=O | -4.31% |
| Cc1ccc(C)c(OCC(O)CN2C(C)CCCC2C)c1.Cl (centres unmarked) | -67.9% |
| Fc1ccccc1CNc1ccc(Cl)c(Cl)c1 | 9.9% |
| O=C(NC(=S)NCC1CCCO1)c1cccc([N+](=O)[O-])c1 (centres unmarked) | 2.05% |
| NC(=O)CSc1nccn1Cc1ccccc1 | 7.57% |
| COc1cc(C(=O)Nc2nc3ccc4nc(C)sc4c3s2)cc(OC)c1OC | -5.34% |
| CN1CCN(C(=O)c2cnn(-c3ccccc3)c2NC(=O)c2ccccc2)CC1 | -17.8% |
| Cc1ncoc1C(=O)N1CCc2c([nH]c3ccccc23)C1C1CCCCC1 (centres unmarked) | 1.89% |
| CCOc1ccc(N(C(=O)/C=C/C(=O)Nc2cc(C)on2)C(C(=O)NC2CCCC2)c2ccccc2C)cc1 (centres unmarked) | -6.96% |
| CCc1cccc(CC)c1NC(=O)CN1CCN(c2ccccc2)CC1.Cl | -15.7% |
| Cc1ccc(CSc2ccc3nnc(-c4cccnc4)n3n2)cc1 | -79.3% |
| Cc1ccc(S(=O)(=O)CCC(=O)OC(C)C(=O)NC2CCCCC2C)cc1 (centres unmarked) | -1.21% |
| CSCC(=O)N1CCC(n2nccc2NC(=O)CCc2ccccc2)CC1 | 12.1% |
| Cc1ccc2c(c1)nnn2C1CCN(CC(=O)N2CCN(c3ccc(F)cc3)CC2)CC1 | -70.3% |
| O=C(NCc1ccon1)c1ccc(OC2CCN(CCc3ccccc3)CC2)cc1 | -66.6% |
| CCCCCn1c(SCCCC)nc2c1c(=O)[nH]c(=O)n2C | -3.74% |

| SMILES | hERG current change (%, negative = inhibition) at 10uM |
| --- | --- |
| Cn1c(=O)[nH]c(=O)c2c1nc(Br)n2CCSc1nc2ccccc2o1 | -1.02% |
| O=C(NCc1ccccc1)c1ccc(N2CCC3(CC2)CC(c2ccccc2)=NO3)c([N+](=O)[O-])c1 | 5.28% |
| Cc1cc(C)cc(C(=O)NC(CC(N)=O)c2ccc(N3CCC(Br)CC3)c([N+](=O)[O-])c2)c1 (centres unmarked) | -16.1% |
| O=C1/C(=C/c2cccs2)SC(=S)N1N1CCOCC1 | 5.26% |
| CC(=O)Oc1ccc(/C=N/NC(=O)c2ccc(N(C)S(=O)(=O)c3ccccc3)cc2)cc1 | 12.8% |
| CCN(CC(=O)NCc1ccc(F)cc1)C(=O)c1ccc(C)o1 | 6.13% |
| CCn1c(SCC(=O)NC2CCCCC2)nnc1-c1cc2cccc(OC)c2o1 | -26% |
| COc1ccc(CN2CCC(C(=O)Nc3ccc(Oc4ccccc4)nc3)CC2)cc1F | -71.6% |
| COCCNC(=S)Nc1ccc2nc(N3CCOCC3)cc(C)c2c1 | -0.507% |
| O=S(=O)(c1ccc(Cl)cc1)N1CCC(c2nc3ccccc3[nH]2)CC1 | 1.05% |
| CCC(C(=O)Nc1ccncc1)c1ccccc1 (centres unmarked) | 0.0329% |
| CCn1c(NN)nc2sc3c(c2c1=O)CCC3 | 17.5% |
| CN(C)CCN(CC1CCCN(Cc2ccccc2F)C1)C(=O)c1ccc(Cl)cc1 (centres unmarked) | -14% |
| O=C(Nc1c2c(nn1-c1cccc(Cl)c1)CS(=O)(=O)C2)C1CC1 | -66.9% |
| CCCOc1ccc(C2C(C(=O)c3cc4ccccc4o3)=C(O)C(=O)N2c2cc(C)on2)cc1OC (centres unmarked) | 25.3% |
| Cc1ccccc1N1CCN(C2CCCN(C(=O)CN3CCCC3=O)C2)CC1 (centres unmarked) | 5.78% |
| O=C(COc1ccccc1)NCC(c1ccco1)N1CCN(c2ccccc2)CC1 (centres unmarked) | -26.6% |
| COc1ccc(OC)c(CNCCc2ccc(OC)c(OC)c2)c1.O=C(O)C(=O)O | 5.38% |
| CC(C)O.CCCC1(CCC)NC(=O)N(CC(=O)N2CCN(C(=O)c3ccco3)CC2)C1=O | 5% |
| CCn1ccnc1CN1CCCC(C(=O)c2cc(C)c(OC)c(C)c2)C1 (centres unmarked) | -23.2% |
